Assay results published in PubChem BioAssay (NCATS).
Records with an inconclusive call do not appear. A call without a number means that no potency is given here. Active and inactive are the calls of the source. Calls follow the shape of the full dose curve.

The compounds below were run against Bile acid receptor (Homo sapiens) (UniProt Q96RI1) (assay: qHTS assay for small molecule antagonists of farnesoid X receptor signaling (AID 588526)). Settings: HEK293T FXR-UAS-bla, beta-lactamase ratio, antagonist mode; series mostly up to 76.7 µM.
Sequence of Bile acid receptor (Homo sapiens) (Q96RI1 whole entry, looked up): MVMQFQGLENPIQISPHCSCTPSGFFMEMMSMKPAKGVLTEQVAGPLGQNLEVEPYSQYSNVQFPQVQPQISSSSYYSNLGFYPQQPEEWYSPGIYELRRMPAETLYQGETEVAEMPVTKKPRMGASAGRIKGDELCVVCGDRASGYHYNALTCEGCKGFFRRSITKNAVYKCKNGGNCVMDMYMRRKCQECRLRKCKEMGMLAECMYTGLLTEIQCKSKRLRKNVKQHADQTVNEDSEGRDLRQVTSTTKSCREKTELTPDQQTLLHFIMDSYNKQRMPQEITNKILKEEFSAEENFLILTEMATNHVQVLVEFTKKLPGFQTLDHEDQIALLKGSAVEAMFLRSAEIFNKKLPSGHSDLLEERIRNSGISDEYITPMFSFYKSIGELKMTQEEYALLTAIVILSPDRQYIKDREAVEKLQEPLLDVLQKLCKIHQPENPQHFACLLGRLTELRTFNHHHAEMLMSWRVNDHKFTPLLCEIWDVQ
Description: NIH Chemical Genomics Center [NCGC] U.S. Environmental Protection Agency [EPA] National Institutes of Environmental Health Sciences [NIEHS] National Toxicology Program [NTP] NCGC Assay Overview The farnesoid-X-receptor (FXR), a nuclear hormone receptor is highly expressed in liver, intestine, kidney and adrenal cortex. Natural ligands of FXR are the bile acids (Cholic acid, Chenodeoxy cholic acid etc). It is an important regulator of diverse metabolic pathways, including the bile acid homeostasis, lipid and glucose metabolisms. FXR regulates the expression of target genes by binding either as a monomer or as a heterodimer with RXR (retinoid X receptor). As FXR regulates a large number of target genes involved in bile acid, lipoprotein and glucose metabolisms, it is a potential pharmacological target for bile acid and lipid disorders. Thus screening environmental chemicals on FXR signaling can be used for the studies focused on metabolic syndrome, hepatic and intestinal toxicity etc.
NCGC Assay Protocol Summary Using a beta-lactamase reporter-gene under control of Farnesoid X receptor (FXR) response element, a cell-based assay [GeneBLAzer FXR-UAS-bla assay developed by Invitrogen] was used to measure FXR ligands signaling. GeneBLAzer FXR-UAS-bla HEK293T cells were used with assay medium containing 10% dialyzed FBS. The assay was performed in clear bottom black Greiner 1536-well plates. Guggulsterone were used in the screen as the positive control. Library compounds were measured for their ability to inhibit the reporter gene activity. Compounds were screened in a titration series in 1536-well format. The fluorescence intensity (405 nm excitation, 460/530 nm emission) was measured using an EnVision plate reader. Data was normalized relative to Chenodeoxycholic acid (50 uM, 100%), and DMSO only wells (basal, 0%). Concentration-response titration points for each compound were fitted to the Hill equation yielding concentrations of half-maximal inhibition (IC50) and maximal response (efficacy) values. qHTS protocol for FXR beta-lactamase assay in antagonist mode [Step] [Parameter] [Value] [Description] 1. Reagent; 5 uL; 5000 cells/well 2. Incubation; 37 C for 5-7 hrs 3. Compounds; 23 nL; 0.59 nM to 92 uM 4. Controls (Guggulsterone, FXR antagonist); 23 nL, - One column of dose response, start 200 uM, 1:2 dilutions in duplicates 5. Agonist (Stimulator); 1uL; Chenodeoxycholic acid at 100 uM and 50 uM final concentrations 6. Incubation; 37 C for 16 hrs 7. Detection reagent; 1 uL of CCF4-dye 8. Incubation; RT for 2 hrs 9. Detection; Fluorescence; Envision plate reader
`CCCCNS(=O)(=O)c1ccccc1` was tested, and the Potency was “inactive”.
For `CCCCCCCOC(=O)c1ccccc1C(=O)OCCCCCCC`, the Potency was “inactive”.
In the case of `CCCCCCCCCCCCCCCCCCN`, the Potency is reported as “inactive”.
For `CCCCOC(=O)[C@@H](C)Oc1ccc(Oc2ccc(C(F)(F)F)cn2)cc1`, the Potency was “inactive”.
With `CC1(C)C(=O)N(Br)C(=O)N1Br` the Potency was “inactive”.
For `CC1COCc2cc3c(cc21)C(C)(C)C(C)C3(C)C` (stereo not given), the Potency was “inactive”.
With `CCC(=O)C1C(=O)CC(C(=O)O)CC1=O` (stereo not given) the Potency was “inactive”.
`CC(C)C(=O)OCC(C)(C)C(O)C(C)C` (stereo not given) was tested, and the Potency was “inactive”.
With `C=Cc1ccccc1Br` the Potency was “inactive”.
In the case of `C[C@]12CCC(=O)C=C1CC[C@@H]1[C@@H]2[C@@H](O)C[C@]2(C=O)[C@@H](C(=O)CO)CC[C@@H]12`, the Potency is reported as “inactive”.
`CCCCOCC(C)OCC(C)O` (stereo not given) was tested, and the Potency was “inactive”.
With `C[Si](C)(Cl)[Si](C)(C)Cl` the Potency was “inactive”.
In the case of `CS(C)=O`, the Potency is reported as “inactive”.
`CCCCCCCC(=O)Oc1c(Br)cc(C#N)cc1Br` was tested, and the Potency was “inactive”.
With `Oc1ccc2ccccc2c1N=Nc1ccccc1` the Potency was “inactive”.
`O=C(O)C(c1ccc(Cl)cc1)c1ccc(Cl)cc1` was tested, and the Potency was “inactive”.
For `C=C(C)C(=O)OCC(CC)(COC(=O)C(=C)C)COC(=O)C(=C)C`, the Potency was “inactive”.
In the case of `CCOc1ccc(NC(=O)OC(C)C)cc1OCC`, the Potency is reported as “inactive”.
For `CCO[Si](CCC#N)(OCC)OCC`, the Potency was “inactive”.
For `C=C[Si](OCCOC)(OCCOC)OCCOC`, the Potency was “inactive”.
In the case of `CC(C)(C)C(O)/C(=C\c1ccc(Cl)cc1)n1cncn1` (stereo not given), the Potency is reported as “inactive”.
With `C=CCCCCCCCCCCCC` the Potency was “inactive”.
`O=C1CCC(C2CCCCC2)CC1` was tested, and the Potency was “inactive”.
For `c1ccc2c(c1)ccc1c3ccccc3ccc21`, the Potency was “inactive”.
With `CCCCCCCCCCCCCCCCCC(N)=O` the Potency was “inactive”.
For `CN(C)c1nc(=O)n(C2CCC(O)CC2)c(=O)n1C` (stereo not given), the Potency was “inactive”.
In the case of `C=C(C)C(=O)OCCCCCCCCCCCCCCCC`, the Potency is reported as “inactive”.
`C[Si](Cl)(Cl)[Si](C)(Cl)Cl` was tested, and the Potency was “inactive”.
With `O=C(OCCOCCOC(=O)c1ccccc1)c1ccccc1` the Potency was “inactive”.
In the case of `CCCCCCCCCCCCCCC(=O)OC`, the Potency is reported as “inactive”.
With `c1ccc2cc3c(ccc4ccccc43)cc2c1` the Potency was “inactive”.
For `CCOCCOCCOC(C)=O`, the Potency was “inactive”.
With `CS/C(=N\O)C(=O)N(C)C` the Potency was “inactive”.
In the case of `CCc1cccc(C)c1N(C(=O)CS(=O)(=O)O)[C@@H](C)COC`, the Potency is reported as “inactive”.
For `Nc1ccc(N)c2c1C(=O)c1c(N)ccc(N)c1C2=O`, the Potency was “inactive”.
For `CCCCOC(=O)/C=C\C(=O)OCCCC`, the Potency was “inactive”.
In the case of `CC(C)=CCC[C@@H](C)[C@H]1CC[C@@]2(C)C3=C(CC[C@]12C)[C@@]1(C)CC[C@H](O)C(C)(C)[C@@H]1CC3`, the Potency is reported as “inactive”.
In the case of `CCOCCOCCOCCO`, the Potency is reported as “inactive”.
With `CCCCCCCCCCCO` the Potency was “inactive”.
With `CC(C)c1ccc(C(C)C)cc1` the Potency was “inactive”.
